A selection: hits, their analogues and other compounds. The true share with any hit is near 6.9%.
KB-V1 MDR tox = kills drug-selected multidrug resistant KB-V1 cells; AID 1347076; KB-V1 MDR cells viability, CellTiter-Glo, 72 h; 3.4% of 400,000 active; Potency, µM (series often up to 46.1 µM), hits mostly cytotoxic; note: nearly all actives have a fitted effect of over 60% in size
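Cytotoxicity via CellTiter-Glo luminescence after 72 h compound exposure at 37 degrees C. Cells: drug-selected KB-V1 line, DMEM phenol-red free plus 10% FBS. Compounds tested at multiple concentrations; normalized data fitted to concentration-effect curves.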
MCF10A rereplic = induces DNA re-replication in MCF 10a normal breast cells; AID 624296; 2.9% of 350,000 active; MCF 10A DNA re-replication, Hoechst nuclear intensity, 48 h; Potency, µM (doses to about 46.1 µM), hits mostly activators; note: nearly all actives have a fitted effect of over 50% in size
Giardia killer = kills Giardia lamblia; 0.15% of 340,000 active; Giardia lamblia trophozoite viability; activity change, % at 7.66 µM, hits read low; in the data active = activity change below about -80%; inconclusive = between about -30% and that limit;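 note: parasites exposed to compound for two days anaerobically before the ATP read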
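Luminescence from cellular ATP indicates surviving trophozoites (100 cells/well) following 48 hrs anaerobic compound treatment at 37 deg C; signal develops 15-30 min at room temperature.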
KB-3-1 tox = kills parental KB-3-1 adenocarcinoma cells; 1.4% of 400,000 active; AID 1347075; Potency, µM (doses to about 46.1 µM), actives largely listed as cytotoxic; KB-3-1 viability, CellTiter-Glo ATP luminescence, 72 h; note: nearly all actives have a fitted effect of over 60% in size
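Parental KB-3-1 adenocarcinoma cells in phenol-red-free DMEM with 10% FBS were pin-treated with compounds at several concentrations, incubated 72 h at 37 °C, and viability read by CellTiter-Glo luminescence; concentration-effect curves were fitted after normalization.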
SW480 rereplic = induces DNA re-replication in SW480 colon adenocarcinoma cells | 1.8% of 340,000 active | SW480 DNA re-replication, Hoechst DNA content imaging, 48 h | Potency, µM (top dose mostly 46.1 µM), most hits filed as activators; note: nearly all actives have a fitted effect of over 55% in size
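Cells (250 per well) received 23 nL compound or DMSO by pin tool and were kept 48 hr at 37 C, 5% CO2. Nuclei were then stained with Hoechst for 40 min and scanned for DNA content.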
ASM inhibitor = inhibitors of human secretory acid sphingomyelinase | P17405 | Potency, µM (titrated, usually from 57.5 µM), hits mostly inhibitors | placental ASM, HMU-PC fluorogenic substrate, 60 min | 0.006% of 340,000 active | AID 504937
Target sequence (P17405 47-631 limits assumed): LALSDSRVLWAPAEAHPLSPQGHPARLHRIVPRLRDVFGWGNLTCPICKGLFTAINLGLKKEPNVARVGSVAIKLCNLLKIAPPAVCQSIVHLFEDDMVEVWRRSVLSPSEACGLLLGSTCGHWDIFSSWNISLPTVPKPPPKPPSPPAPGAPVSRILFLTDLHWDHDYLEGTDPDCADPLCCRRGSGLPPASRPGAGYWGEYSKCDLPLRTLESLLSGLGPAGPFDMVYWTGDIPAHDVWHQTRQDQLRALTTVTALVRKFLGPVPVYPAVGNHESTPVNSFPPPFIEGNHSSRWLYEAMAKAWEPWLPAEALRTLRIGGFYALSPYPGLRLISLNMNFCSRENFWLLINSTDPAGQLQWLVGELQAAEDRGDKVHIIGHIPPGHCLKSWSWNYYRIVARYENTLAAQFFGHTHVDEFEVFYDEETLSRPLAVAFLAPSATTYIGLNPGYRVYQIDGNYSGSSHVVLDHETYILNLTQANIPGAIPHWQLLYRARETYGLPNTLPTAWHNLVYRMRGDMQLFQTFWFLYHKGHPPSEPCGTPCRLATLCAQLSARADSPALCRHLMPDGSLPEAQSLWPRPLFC
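Steps: dispense placental human ASM, pin compound, wait 10 min at room temperature, add HMU-PC0 substrate at 9 uM final, incubate 60 min at 37 °C, add stop solution raising pH to 10, read fluorescence.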
Hits are given with their value; n = inactive; u = inconclusive; x = no result shown; ! = a repeat was not active; [ ] = another dose, or the depositor's remark. Unless noted, calls come from the whole dose curve; as a rule, active = well fitted curve in the direction sought with a large enough effect; inconclusive = small, poorly fitted or top-dose-only effect, or another doubt; inactive = no such curve, though single readings can be large; an effect the other way counts as inactive or inconclusive.

SMILES | KB-V1 MDR tox | MCF10A rereplic | Giardia killer | KB-3-1 tox | SW480 rereplic | ASM inhibitor
Cc1ccc2c(=O)cc(C(=O)Nc3ccc(S(=O)(=O)Nc4onc(C)c4C)cc3)oc2c1C | n | x | x | n | x | x
CCn1c(SCc2nc(-c3ccc(OC)c(OC)c3)no2)nnc1-c1cccs1 | 9.2µM | n | n | n | n | n
COc1ccc(-c2csc(NC(=O)CCn3cnc4ccccc4c3=O)n2)cc1OC | 18.4µM | n | n | n | n | n
COc1ccc(OC)c(-n2nnnc2SCC(=O)Nc2ccccc2OC)c1 | n | n | n | n | n | n
Cc1ccc(NC(=O)N2CCN(c3cc(-c4noc(C)n4)ccc3C)CC2)c(F)c1 | n | x | x | n | x | x
O=C(c1cccs1)N(Cc1cc2ccccc2[nH]c1=O)c1ccccc1 | 5.2µM | n | n | u | n | n
O=C(CSc1ccc(-c2ccco2)nn1)NCc1ccccc1Cl | 21µM | n | n | n | n | n
Cc1ccc(NC(=O)/C=C/C(=O)O)c([N+](=O)[O-])c1 | n | n | n | n | n | n
CCN(CC)S(=O)(=O)c1ccc2c(c1)N(CC(=O)NCCCN1CCN(c3cc(Cl)ccc3C)CC1)C(=O)CO2 | 13µM | x | x | u | x | x
CCOc1ccc(S(=O)(=O)N(C)C)cc1-c1nc2c(C(C)(C)C)nn(C)c2c(=O)[nH]1 | u | u | n | n | n | n
O=C(/C(=C/c1ccccc1Cl)c1ccccc1)N1CCOCC1 | 23µM | n | n | n | n | n
COc1ccc(C(=O)Nc2nc3ccccc3n2CCOc2ccc(Cl)cc2)cc1 | n | x | x | n | x | x
CCCOc1cccc(C2c3c(oc4ccc(F)cc4c3=O)C(=O)N2Cc2ccc3c(c2)OCO3)c1 (centres undefined) | n | x | x | n | x | x
COc1cc2c(cc1OC)C1(CCCC1)CNC2c1ccc([N+](=O)[O-])cc1 (centres undefined) | n | n | n | n | 23µM | n
O=C(CCNS(=O)(=O)c1cccc2nonc12)N1CCN(c2cccc(Cl)c2)CC1 | 10µM | n | n | n | u | n
CC(C)NS(=O)(=O)c1ccc(OCC(=O)N2CCN(c3ccccc3F)CC2)cc1 | n | x | x | n | x | x
Cc1nnc(SCCn2c(N3CCC(C)CC3)nc3c2c(=O)n(C)c(=O)n3C)s1 | 11.6µM | n | n | u | n | n
CCN(CC(=O)NCc1cccs1)C(=O)c1cccc(S(=O)(=O)NCc2ccccc2)c1 | u | n | n | n | n | n
COc1cc(OC)cc(C(=O)Nc2ccc3c(c2)OCCO3)c1 | 9.2µM! | n | n | 16.4µM! | n | n
Cc1sc2nc3ccc(N4CCCCC4)nn3c(=O)c2c1C | 9.2µM | n | n | n | n | n
Cc1oc(-c2ccc(C(=O)NC(C)c3ccccc3)cc2)nc1CS(=O)(=O)c1ccccc1 (centres undefined) | n | x | x | n | x | x
COc1ccc(CCNC(=O)c2ccc3ccccc3n2)cc1OC | n | n | n | u | n | n
CC(C(=O)N(C)C1CCS(=O)(=O)C1)N1C(=O)/C(=C/c2ccc(F)cc2)SC1=S (centres undefined) | n | n | n | n | u | n
CCn1ccc2cc(S(=O)(=O)N3CCC(C(=O)NCc4ccc(OC)cc4)CC3)ccc21 | n | x | x | n | x | x
Cc1ccc(OCc2cc(C(=O)N3CCCC(C)C3)no2)cn1 (centres undefined) | u | x | x | 20.6µM | x | x
SMILES | KB-V1 MDR tox | MCF10A rereplic | Giardia killer | KB-3-1 tox | SW480 rereplic | ASM inhibitor
Cc1ccccc1Nc1c(-c2cccs2)nc2cccc(C)n12 | n | x | x | n | x | x
COc1cccc(NC(=O)c2cccc(C(=O)Nc3cccc(OC)c3)c2)c1 | n | u | n | n | n[9.22 µM] | n
CCOc1ccccc1NC(=O)CSc1nnc2c(CC)c(C)nc(N)n12 | 14.6µM | n | n | n | n | n
c1ccc(CCc2nn3c(Cn4cnc5ccccc54)nnc3s2)cc1 | 18µM | n | n | u | n | n
Cc1cc(NC(=O)/C=C/c2ccc(Br)cc2)no1 | u | n | n | n | 10µM | n
O=[N+]([O-])C(/C=C(\Cl)[N+](=O)[O-])=C(N1CCCCC1)N1CCCCC1 | n | n | -82.0 | n | u | n
CCc1nc2ccc(C(=O)N(C)Cc3ccco3)cn2c1N(C)Cc1ccc(OC)cc1 | n | x | x | n | x | x
Cc1sc(NC(=O)c2ccccc2)c(C(c2ccc(Cl)cc2)N2CCN(CCO)CC2)c1C (centres undefined) | u | u | n | 21µM | n | n
COCCc1nn2c(=O)cc(COC(=O)c3ccc(C(C)(C)C)cc3)nc2s1 | n | x | x | n | x | x
CCOc1ccc(CNCc2c(C(=O)O)n(Cc3ccccc3F)c3cc(OC)ccc23)cc1 | n | x | x | n | x | x
COc1cc2c(cc1OC)C(c1ccco1)CC(=O)N2 (centres undefined) | n | n | n | n | n | n
Cc1ccc(C)c(N2CCN(C(=O)CN3C(=O)CSc4c3c(C)nn4-c3ccccc3)CC2)c1 | n | x | x | n | x | x
COCCN(C(=O)COC(=O)c1ccccc1Oc1ccccc1)c1c(N)n(Cc2ccccc2)c(=O)[nH]c1=O | n | n | n | u | 21µM | n
COc1ccc(OCC(=O)OCc2cc(=O)n3nc(-c4cccs4)sc3n2)cc1 | n | x | x | n | x | x
CC1=NN(c2ccc([N+](=O)[O-])cc2)C(=O)/C1=C\N(C)C | 10µM | n | n | u | n | n
CCOc1ccc(-n2nc3ccc(N)cc3n2)cc1 | n | 18µM | u | n | u | n
CCOC(=O)[C@]12CCCC=C1N(Cc1ccco1)C(=O)[C@H](CC(=O)NCCCCc1ccccc1)C2 | 15µM | x | x | u | x | x
Cc1nc2c(-c3ccccc3)c(C)nn2c(C)c1CC(=O)O | n | 15µM | n | n | n | n
O=C(O)c1ccc2c(c1)C(=O)N(c1cccc(C(=O)/C=C/c3ccccc3)c1)C2=O | n | 18µM | n | n | n | n
Cc1nn(CCCC(=O)Nc2cc(Oc3ccccc3)cc([N+](=O)[O-])c2)c(C)c1[N+](=O)[O-] | 8.2µM | u | n | u | n | n
CCCn1c(NC(=O)c2ccc(Br)cc2)nc2ccccc21 | n | n | n | n | n | n
CN1C(C(=O)c2ccccc2)=C(OC(=O)c2ccc(Br)cc2)c2ccccc2S1(=O)=O | n | x | x | n | x | x
O=C(/C=C1\OCc2ccccc21)OCc1ccccc1 | n | x | x | n | x | x
CC(C)=C1C2CCC1C(C(=O)Nc1sc(C)c(-c3ccc(C(C)C)cc3)c1C(N)=O)C2C(=O)O (centres undefined) | 2.1µM | n | n | u | u | n
Cc1ccc2nc(C(Cl)(Cl)Cl)nc(N/N=C/c3ccncc3)c2c1 | n | n | n | n | n | n
Cc1csc(SCC(=O)c2cc(C)n(Cc3cccs3)c2C)n1 | u | n | u | u | n | n
CCN(CC)S(=O)(=O)c1ccc2c(c1)N(CC(=O)N1CCN(c3ccc(OC)cc3)CC1)C(=O)CO2 | n | x | x | n | x | x
COc1ccc2c(c1)sc(N)[n+]2Cc1cc(C)cc2cccnc12 | 4.6µM | 4.6µM | n | 4.6µM | 8.2µM | n

Source: PubChem BioAssay
